# This is a sample that favours compounds with a hit; in the whole collection about 2.1% have one here.
# aSyn yeast inh = rescues yeast growth from alpha-synuclein toxicity; hit rate 0.14% among 370,000; Potency, µM (doses to about 46.1 µM), for the others: top-dose growth rescue (activation), usual class: activators; Yeast expressing alpha-synuclein, growth rescue, BacTiter-Glo, 24 h; note: % of control where 0% means no effect; nearly all actives have a fitted effect of over 65% in size
#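 Screening used galactose-induced yeast with toxic alpha-synuclein levels, exposed to compound for 24 hr at 30 deg C. Cell growth, read with BacTiter-Glo luminescence, gave the measured signal.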
# Abeta rescue = A-beta toxicity reversal in yeast. hit rate 0.063% among 410,000. yeast expressing A-beta42, growth rescue, OD600, 48 h; response scale: 0% DMSO, 100% iron-clioquinol control. AID 1347071. Potency, µM (highest dose often 46.1 µM), most hits filed as activators; note: nearly all actives have a fitted effect of over 55% in size
#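 Growth rescue measured by 600 nm absorbance after 48 h yeast culture at 30 C with compound. Values normalized between DMSO and an equimolar ferric chloride plus clioquinol control.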
# TDP-43 yeast inh = TDP-43 toxicity inhibition in yeast | AID 652104 | hit rate 1.8% among 410,000 | Potency, µM (titrated, usually from 46.1 µM), for inactives: top-dose growth rescue (activation), usual class: activators | TDP-43 expressing yeast growth rescue, BacTiter-Glo, 24 h; note: % of control where 0% means no effect; nearly all actives have a fitted effect of over 50% in size
#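 Readout is BacTiter-Glo luminescence of cell growth, so inhibitors register as activators. TDP-43-expressing yeast at OD600=0.02 in galactose medium, after raffinose pregrowth to mid-log, were incubated with compound for 24 hr at 30 deg C.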
# FUS yeast rescue = FUS proteinopathy suppression in yeast | Potency, µM (top dose mostly 76.6 µM), actives largely listed as activators | hit rate 0.24% among 390,000 | S. cerevisiae FUS-expressing, growth rescue, OD600, 24 h;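 note: plate controls were DMSO vehicle for no effect and reference control for full effect; nearly all actives have a fitted effect of over 55% in size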
#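 Cultures pregrown in 2.5% raffinose medium are shifted to minimal medium containing 2% galactose to express toxic FUS. Compounds are tested at several concentrations. After 24hr at 30C, growth is quantified at 600 nm absorbance.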
# * hit, by the source's call; i = inactive; ? = inconclusive; · = not tested or not shown; [ ] = another dose, or the depositor's remark. Calls come from the whole dose curve; as a rule, active = well fitted curve in the direction sought with a large enough effect; inconclusive = small, poorly fitted or top-dose-only effect, or another doubt; inactive = no such curve, though single readings can be large; an effect the other way counts as inactive or inconclusive. Potency is the fitted concentration of half-maximal effect.
SMILES,aSyn yeast inh,Abeta rescue,TDP-43 yeast inh,FUS yeast rescue
CC(=O)N1CCc2c(sc3c2c(=O)n(Cc2ccccc2)c(=O)n3Cc2cc(C)ccc2C)C1,·,i,16%,i
O=C(Nc1cccc(C(F)(F)F)c1)c1cc2nc(-c3ccc4c(c3)OCO4)cc(C(F)(F)F)n2n1,·,i,16%,i
CCc1n[nH]c(=S)n1/N=C/C(C)=C\c1ccccc1,-1%,i,27%,i
Cc1ccc(-c2ccc(=O)n(CC(=O)NCCc3ccc(Cl)cc3)n2)cc1,·,i,22µM*,i
CN(C)CCNC(=O)CCCN1C(=O)c2cccnc2Oc2ccc(Cl)cc21,·,i,6%,i
O=C(CN1C(=O)NC2(CCCCC2)C1=O)N1CCN(S(=O)(=O)c2ccc(F)c(F)c2F)CC1,-2%,i,-17%,i
Cc1ccc(Cl)cc1N1CCN(C(=O)c2ccc3nc(N4CCC(C)CC4)sc3c2)CC1,·,i,3%,?
COc1ccc(-c2noc(CCc3ccccc3)n2)cc1,-11%,i,18µM*,i
Cc1cc(NC(=O)c2ccoc2C)ccc1Br,-38%,i,11µM*,i
COC(=O)C[C@H]1CC[C@@H]2[C@@H](COc3ccc(NS(=O)(=O)c4ccccc4Cl)cc3C(=O)N2C)O1,·,·,·,i
CCOC(=O)c1sc(-c2ccccc2)cc1N,16%,i,7.1µM*,i
COc1ccc(-c2csc(NC(=O)Cc3ccccc3F)n2)c(OC)c1,-7%,i,13µM*,i
N/C(=N\OC(=O)CCCOc1ccc(Cl)cc1Cl)c1ccncc1,21%,i,?,i
CC(=O)c1c(C)[nH]c(C(=O)OCC(=O)Nc2sc3c(c2C#N)CCC(C)C3)c1C (centres undefined),4%,i,-19%,i
N/C(=N\OC(=O)CCC1CCCC1)c1cccc([N+](=O)[O-])c1,-17%,i,20µM*,i
O=C(NCc1ccccc1Br)c1ccc2c(c1)OCCO2,7%,i,11µM*,i
Cc1ccc(NC(=O)c2cc(C(C)(C)C)nn2Cc2ccccc2)cc1,-15%,i,26%,i
Cc1ccc(NC(=O)/C=C/C(=O)O)c([N+](=O)[O-])c1,6%,i,26%,i
N#C/C(=C\c1c(F)cccc1Cl)C(=O)NC1CC1,1%,i,13µM*,i
Oc1ccc(N=Nc2ccc3c(c2)OCCO3)c2ncccc12,?,?,22µM*,i
CCC(=O)N1CCN=C1SCc1cccc(C(F)(F)F)c1,-11%,i,18%,i
Cc1ccccc1NC(=O)c1nc(SCc2ccccc2F)ncc1Cl,3%,·,·,·
CC(=O)N1CCN(C2=NC(=O)C(=C3CCCCC3)S2)CC1,-7%,i,-16%,i
Cc1cc(NCCCCCCCNc2cc(C)nc3cc([N+](=O)[O-])ccc23)c2ccc([N+](=O)[O-])cc2n1,1%,i,14µM*,·
CCOCCCNC(=O)c1c(NC(=O)c2nc(SCC)ncc2Cl)sc2c1CCCC2,-3%,·,·,·
SMILES,aSyn yeast inh,Abeta rescue,TDP-43 yeast inh,FUS yeast rescue
CCOc1ccc(-c2nnc(SCC(=O)NCCc3ccccc3)nc2-c2ccc(OCC)cc2)cc1,·,i,13%,i
COC(=O)CN1C(=O)CSc2ccc(S(=O)(=O)Nc3ccc(C(C)=O)cc3)cc21,·,i,19%,i
CCOC(=O)[C@]12CCCC=C1N(Cc1ccccc1)C(=O)[C@H](CC(=O)NCC13CC4CC(CC(C4)C1)C3)C2,6%,i,-5%,13µM*
S=C(NCCCc1cnc[nH]1)NCCCN(Cc1ccc(Cl)cc1)c1ncc(Br)cn1,-9%,·,·,·
Cc1cccc(OCCCN2C(=O)C(=O)c3cc(C)ccc32)c1,0%,i,14µM*,i
Cc1ccc(S(=O)(=O)N2CCN(c3ncnc4scc(-c5ccccc5)c34)CC2)cc1,9%,i,16%,·
Cc1cccc(CNC(=O)CN2C(=O)C3CCCCN3c3ccc(C(=O)N4CCCC4)cc32)c1 (centres undefined),·,i,0%[9.22 µM],i
Cc1csc(NC(=O)c2cc(-c3ccccc3)nc3ccccc23)n1,2%,i,18µM*,·
Cc1cc(C)c(S(=O)(=O)NCCn2c(C)cc3ccccc32)c(C)c1,?,7.9µM*,35µM*,?
Cc1cccc(N2CCN(C3=NC(=O)C(=C4CCCCC4)S3)CC2)c1,·,i,7.1µM*,i
COc1cccc(-c2cccc(-c3nc(C(=O)NCc4ccc5c(c4)OCO5)cc4c3[C@H](CCO)N(S(=O)C(C)(C)C)C4)c2)c1 (some centres undefined),-53%,i,-19%,20µM*
CC(=O)c1cc2c(cc1NC(=O)CSc1nc3ccc(C)cc3[nH]1)OCO2,8%,i,13µM*,i

# Screens as filed in PubChem BioAssay.
